Among the data in the supplement of paper PMC6555819 are PBM binding z-score values, retold here.

In this test the test system is PPARa:RXRa (NR concentration 270 nM, RXRa partner concentration 90 nM). Nature of the test: PBM binding z-score (relative to random genomic background probes); higher = stronger binding; sequences stand for … in GC…GCGATTGACAGCGTAGAATGAAGG
Put shortly:
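Each nuclear receptor dimer, without ligand, was incubated for 1 h on custom Agilent 4×180K protein-binding microarrays. Binding was detected with antibodies against each partner (one per run), and scanned fluorescence was regression-normalized. The binding z-scores are referenced to random human genomic background probes.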
CCTAGCAGGCCAGTCTGGGTCACTCAAGGCTTGA yielded a PBM binding z-score of 2.13.
Then GCTCGGAGGACAAGGTCCGAGCTTTGTCCGTAGA, with -0.595; and AGAATGATGTTACCAAAGATCAGGGAAACGCTTG, with -0.0184.
ACTATTAGTTGAGACGAGGGCAACCCATAGGTTG returned a PBM binding z-score of 0.296.
With CGTCCAGGGTCAAAGGTCAGTGAAGAGATGACGG the figure was 7.21.
With AGACAAAGTTCACTAGGTAACGTAAGATTCAGCT, the PBM binding z-score was determined as 4.76.
The sequence GCGACTGGGGCAAAGCAGCTTACCATAAGGTTGG came in with a PBM binding z-score of 0.229.
With CCTAACGGGTCAAGGTTATAGCACGGGTGGTACG the figure was 4.48; with CTCGAAAGGTCTTGCTCAGGTGAGTATACCAAAC, 0.978; with CAAACTAGGTCACAGATGTCAAAGTCCGTGCGTA, 5.44.
Then TCGGGTAGGTTAGGGGCATTCAGAATGGCGTCGA, with 1.85; and CAAACTAGGTCAAGAGGTCAACGTCCGCTTCCCG, with 6.6.
Then CCTATTAGTTGACTATAAGGGCAACCGAAGCTCG, with 0.121.
The sequence ATCGAGAGGTCGTGAGGTGAGTATACAGAAAGGC had a PBM binding z-score of 4.03.
Then GGAACGAGGGCAAGTTGATACCAGAGTTTGATGG, with 1.58.
With ATCTCTAGGTAACCAAGTTGAGTGAATGCCGAAC the figure was 0.54.
Then ATTACAGGGTCACTAGGCCAGAGTAGGTACGAAT, with 5.94; and GCAAGCAGGCCATTTGGGTCACTCAATGACGGGC, with 1.34.
Sequence CGTCAAAGTTTAACTAAGGTAACGTAAAGCACGC had a PBM binding z-score of 1.15.
Then AGTAGCAGGCCAAGTTTGGGTCACTCAAACAAAG, with 1.47; and ATATGTAGGCTAGCTGGGGTCATTCAGACTAGGC, with 4.32.
With ATCTCTAGGTAAAAGTTCAGTGATTCCCGAGGAT the figure was 4.08.
